Assay results as given in PubChem BioAssay (EPA / NIEHS).
Values joined by “and” are separate entries in the source; they are usually repeats but may differ in a detail not shown here. Equal values may be shown once. Records with an inconclusive call do not appear. More than one record can exist for a structure, and the calls need not agree. Active and inactive are the calls of the source. The calls were made as follows, unless noted: active = hit-call score of the fitted dose curve at least 0.9, where 1 is the maximum; inactive = score below 0.9.

Test system: not listed separately
Assay: CCTE_Shafer_MEA_acute_synchrony_index: CCTE's Neural Acute Assay for Synchrony, Shafer Lab (AID 2284027);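 also: network synchrony index of spontaneous spiking in primary rat cortical neurons on MEAs; fitted for loss of signal so actives lower synchrony relative to DMSO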
How it was run: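 Rat cortical cultures, DIV 13/15; spikes detected at 8x rms noise, 300-5000 Hz band-pass. Compound 0.03-40 uM, ≥3 wells; 40-min pre- and post-exposure recordings, 37 C. Readout: % change in synchrony index; loss-of-signal fit vs DMSO.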

Compound	AC50	outcome
C=CCC1=C(C)[C@@H](OC(=O)[C@@H]2[C@@H](C=C(C)C)C2(C)C)CC1=O	27.2 µM (active)	
COP(=S)(OC)Oc1nc(Cl)c(Cl)cc1Cl		inactive
CNC(=O)ON=CC(C)(C)SC		inactive
C#CCOS(=O)OC1CCCCC1Oc1ccc(C(C)(C)C)cc1 (stereo not drawn)	32.5 µM (active)	
CO/C=C(/C(=O)OC)c1ccccc1Oc1cc(Oc2ccccc2C#N)ncn1	10.7 µM (active)	
N#Cc1nn(-c2c(Cl)cc(C(F)(F)F)cc2Cl)c(N)c1S(=O)C(F)(F)F (stereo not drawn)	33.4 µM (active) and 23.4 µM (active)	
Cc1ccc(-c2c(Cl)nc(C#N)n2S(=O)(=O)N(C)C)cc1		inactive

Target: Estrogen receptor (Homo sapiens) (UniProt P03372)
Assay: CCTE_Deisenroth_AIME_384WELL_LUC_Active: CCTE's 384-well Estrogen Receptor Transactivation Assay with AIME metabolic competence (ERTA luciferase; metabolism positive), Deisenroth Lab (AID 2284030; active = hit-call score of the fitted dose curve at least 0.9, where 1 is the maximum)
How it was run: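 Readout: bioluminescent luciferase induction in VM7Luc4E2 cells 24 hour after receiving medium from a 2 h rat hepatic S9 (induced, alginate microsphere) metabolism step. Concentrations 0.002 - 200 uM; activity scaled to 17beta-estradiol positive control.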

Sequence of Estrogen receptor (Homo sapiens) (P03372 whole entry, looked up): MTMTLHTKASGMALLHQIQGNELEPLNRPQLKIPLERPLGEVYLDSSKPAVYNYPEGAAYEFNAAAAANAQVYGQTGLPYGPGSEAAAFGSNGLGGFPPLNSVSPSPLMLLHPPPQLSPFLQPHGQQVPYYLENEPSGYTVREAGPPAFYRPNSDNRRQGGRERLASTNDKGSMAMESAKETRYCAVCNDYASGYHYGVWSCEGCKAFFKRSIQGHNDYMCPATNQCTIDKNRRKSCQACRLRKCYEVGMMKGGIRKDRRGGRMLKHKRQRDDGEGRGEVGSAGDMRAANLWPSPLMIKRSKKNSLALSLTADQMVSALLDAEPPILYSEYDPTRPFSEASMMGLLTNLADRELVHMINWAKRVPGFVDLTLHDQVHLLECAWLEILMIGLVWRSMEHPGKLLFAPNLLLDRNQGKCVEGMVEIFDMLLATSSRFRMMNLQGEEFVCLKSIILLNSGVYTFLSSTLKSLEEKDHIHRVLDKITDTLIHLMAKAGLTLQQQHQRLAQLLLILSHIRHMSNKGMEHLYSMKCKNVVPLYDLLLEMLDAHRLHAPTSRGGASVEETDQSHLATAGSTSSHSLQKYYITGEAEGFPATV

Compound	AC50	outcome
COc1cnc(OC)n2nc(NS(=O)(=O)c3c(OCC(F)F)cccc3C(F)(F)F)nc12	21.2 µM (active)	
O=C(O)COc1nc(Cl)c(Cl)cc1Cl		inactive
CC1=C(C(=O)Nc2ccccc2)SCCO1		inactive
Oc1ccccc1-c1ccccc1	57.9 µM (active)	
CCON=C(CC)C1=C(O)CC(c2c(C)cc(C)cc2C)CC1=O (stereo not drawn)		inactive
C=CC1(C)OC(=O)N(c2cc(Cl)cc(Cl)c2)C1=O (stereo not drawn)		inactive

Test system: not listed separately
Assay: CCTE_Shafer_MEA_dev_per_burst_spike_percent: CCTE's Neural Network Formation Assay for Percent of Spikes in a Burst, Shafer Lab (AID 2284032);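 as to AC50: fitted as a decrease in burst spike percentage below DMSO baseline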
How it was run: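 Value is trapezoidal AUC over recordings on days 5, 7, 9 and 12 of the well-mean fraction of spikes falling in single-electrode bursts; rat cortical cultures exposed continuously from plating, treatment renewed DIV 5 and 9, fitted downward against DMSO.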

Compound	outcome	AC50
C=CCC1=C(C)[C@@H](OC(=O)[C@@H]2[C@@H](C=C(C)C)C2(C)C)CC1=O	inactive	
COP(=S)(OC)Oc1nc(Cl)c(Cl)cc1Cl	inactive	
CNC(=O)ON=CC(C)(C)SC	inactive	
CCCCOC(=O)c1ccccc1C(=O)OCCCC		75.3 µM (active)
CCOC(=O)CC(SP(=S)(OC)OC)C(=O)OCC (stereo not drawn)		20.9 µM (active) and 15 µM (active)
CCCCNC(=O)n1c(NC(=O)OC)nc2ccccc21		15 µM (active)
CO/C=C(/C(=O)OC)c1ccccc1Oc1cc(Oc2ccccc2C#N)ncn1		1.64 µM (active) and 1.26 µM (active)
N#Cc1nn(-c2c(Cl)cc(C(F)(F)F)cc2Cl)c(N)c1S(=O)C(F)(F)F (stereo not drawn)	inactive	
CCCCC(CC)COC(=O)c1ccccc1C(=O)OCC(CC)CCCC (stereo not drawn)	inactive	15 µM (active) and 9.27 µM (active)
CCOc1cc(Oc2ccc(C(F)(F)F)cc2Cl)ccc1[N+](=O)[O-]		12.8 µM (active)
C=CC1(C)OC(=O)N(c2cc(Cl)cc(Cl)c2)C1=O (stereo not drawn)	inactive	
CN(C)C(=S)SSC(=S)N(C)C		0.0103 µM (active)
Cc1ccc(-c2c(Cl)nc(C#N)n2S(=O)(=O)N(C)C)cc1		18.3 µM (active)

Target: Estrogen receptor (Homo sapiens) (UniProt P03372)
Assay: CCTE_Deisenroth_AIME_384WELL_LUC_Inactive: CCTE's 384-well Estrogen Receptor Transactivation Assay without AIME metabolic competence (ERTA luciferase; metabolism negative), Deisenroth Lab (AID 2284038; active = hit-call score of the fitted dose curve at least 0.9, where 1 is the maximum;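 also: VM7Luc4E2 breast cells given medium preincubated 2 h with S9-free microspheres; hits raise estrogen receptor luciferase signal so potencies reflect agonists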)
How it was run: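 Metabolism-negative mode: AIME lids stamped in alginate-water, no hepatic S9. 2 h chemical incubation → medium onto VM7Luc4E2 ERTA, 24 h. Readout luciferase luminescence; gain-of-signal fit vs 17beta-estradiol. Conc. 0.002 - 200 uM.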

Compound	AC50	outcome
COc1cnc(OC)n2nc(NS(=O)(=O)c3c(OCC(F)F)cccc3C(F)(F)F)nc12	13.7 µM (active)	
O=C(O)COc1nc(Cl)c(Cl)cc1Cl		inactive
CC1=C(C(=O)Nc2ccccc2)SCCO1		inactive
Oc1ccccc1-c1ccccc1		inactive
C=CC1(C)OC(=O)N(c2cc(Cl)cc(Cl)c2)C1=O (stereo not drawn)	63.4 µM (active)	

Test system: not listed separately
Assay: CCTE_Deisenroth_AIME_384WELL_CTox_Inactive: Cytotoxicity Assessment (CTOX) in CCTE's 384-well Estrogen Receptor Transactivation Assay without AIME metabolic competence (metabolism negative), Deisenroth Lab (AID 2284039; active = hit-call score of the fitted dose curve at least 0.9, where 1 is the maximum;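 also: cell viability via live-cell protease substrate cleaved to fluorescent probe; cells exposed 24 h to medium preincubated 2 h with alginate-water beads without S9; loss of fluorescence signal means loss of viability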)
How it was run: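 Fluorescence from a live-cell protease substrate, read after 24 h in VM7Luc4E2 cells, indicated viability. Test medium came from a 2 h AIME step without hepatic S9 (alginate-water microspheres); concentrations spanned 0.002 - 200 uM, single technical replicate per run.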

Compound	outcome
COc1cnc(OC)n2nc(NS(=O)(=O)c3c(OCC(F)F)cccc3C(F)(F)F)nc12	inactive
N#Cc1cc(Br)c(O)c(Br)c1	inactive
Oc1ccccc1-c1ccccc1	inactive
C#CCOS(=O)OC1CCCCC1Oc1ccc(C(C)(C)C)cc1 (stereo not drawn)	inactive
CCc1nn(C)c(C(=O)NCc2ccc(C(C)(C)C)cc2)c1Cl	inactive
CCOc1cc(Oc2ccc(C(F)(F)F)cc2Cl)ccc1[N+](=O)[O-]	inactive
C=CC1(C)OC(=O)N(c2cc(Cl)cc(Cl)c2)C1=O (stereo not drawn)	inactive

Test system: not listed separately
Assay: CCTE_Shafer_MEA_dev_active_electrodes_number: CCTE's Neural Network Formation Assay for Number of Active Electrodes, Shafer Lab (AID 2284040; active = hit-call score of the fitted dose curve at least 0.9, where 1 is the maximum;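 as to AC50: potency for loss of active electrodes versus DMSO so lower counts are hits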)
How it was run: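 Developing rat cortical networks on MEAs, exposed DIV 0–12. Value is the AUC of active-electrode counts (≥5 spikes/min) from days 5, 7, 9, 12, relative to DMSO.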

Compound	AC50	outcome
C=CCC1=C(C)[C@@H](OC(=O)[C@@H]2[C@@H](C=C(C)C)C2(C)C)CC1=O	6.82 µM (active)	
COP(=S)(OC)Oc1nc(Cl)c(Cl)cc1Cl		inactive
CNC(=O)ON=CC(C)(C)SC		inactive
CCCCOC(=O)c1ccccc1C(=O)OCCCC	75.1 µM (active)	
CCOC(=O)CC(SP(=S)(OC)OC)C(=O)OCC (stereo not drawn)	17.1 µM (active) and 6.38 µM (active)	
CCCCNC(=O)n1c(NC(=O)OC)nc2ccccc21	15 µM (active)	
CO/C=C(/C(=O)OC)c1ccccc1Oc1cc(Oc2ccccc2C#N)ncn1	1.52 µM (active) and 1.07 µM (active)	
N#Cc1nn(-c2c(Cl)cc(C(F)(F)F)cc2Cl)c(N)c1S(=O)C(F)(F)F (stereo not drawn)		inactive
CCCCC(CC)COC(=O)c1ccccc1C(=O)OCC(CC)CCCC (stereo not drawn)	15 µM (active) and 7.34 µM (active)	inactive
CCOc1cc(Oc2ccc(C(F)(F)F)cc2Cl)ccc1[N+](=O)[O-]	4.91 µM (active)	
C=CC1(C)OC(=O)N(c2cc(Cl)cc(Cl)c2)C1=O (stereo not drawn)	50 µM (active)	
CN(C)C(=S)SSC(=S)N(C)C	0.011 µM (active)	
Cc1ccc(-c2c(Cl)nc(C#N)n2S(=O)(=O)N(C)C)cc1	39 µM (active)	

Target: Estrogen receptor (Homo sapiens) (UniProt P03372)
Assay: CCTE_Deisenroth_AIME_384WELL_LUC_Shift: CCTE's 384-well Estrogen Receptor Transactivation Assay with AIME metabolic competence data shift (ERTA luciferase; difference in metabolism positive and negative), Deisenroth Lab (AID 2284041);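 also: shift is response with S9 minus without S9 so positive means metabolism raised ER signal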
How it was run: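 Chemicals (0.002–200 uM, 10 points) pre-incubated 2 h with alginate-encapsulated induced male Sprague Dawley rat liver S9 or S9-free, then medium applied 24 h to VM7Luc4E2 cells; luciferase. Endpoint is per-concentration difference, S9-positive minus negative.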

Compound	AC50	outcome
COc1cnc(OC)n2nc(NS(=O)(=O)c3c(OCC(F)F)cccc3C(F)(F)F)nc12	28 µM (active)	
N#Cc1cc(Br)c(O)c(Br)c1		inactive
O=C(O)COc1nc(Cl)c(Cl)cc1Cl		inactive
CC1=C(C(=O)Nc2ccccc2)SCCO1		inactive
Oc1ccccc1-c1ccccc1		inactive
C#CCOS(=O)OC1CCCCC1Oc1ccc(C(C)(C)C)cc1 (stereo not drawn)		inactive
CCc1nn(C)c(C(=O)NCc2ccc(C(C)(C)C)cc2)c1Cl		inactive
CCON=C(CC)C1=C(O)CC(c2c(C)cc(C)cc2C)CC1=O (stereo not drawn)		inactive
CCOc1cc(Oc2ccc(C(F)(F)F)cc2Cl)ccc1[N+](=O)[O-]		inactive
C=CC1(C)OC(=O)N(c2cc(Cl)cc(Cl)c2)C1=O (stereo not drawn)	42.4 µM (active)	
